Bioassay records: PubChem BioAssay, National Center for Advancing Translational Sciences (NCATS)
KDM5B inh: KDM5B demethylase inhibition | Potency, µM (highest dose often 57.7 µM), usual class: inhibitors | KDM5B demethylase, FDH-coupled NADH fluorescence (FDH is formaldehyde dehydrogenase) | 220,000 compounds, 2.6% hits | Q9UGL1; active means well fitted inhibition curve with a large enough effect; further: 0% is about no effect; nearly all actives have a fitted effect of over 70% in size
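qHTS format, multiple compound concentrations. Buffer 50 mM HEPES pH 7.5/0.01% Tween-20; 200 nM KDM5BΔAP final; 10 min compound preincubation; substrate-mix levels 12.5 µM peptide, 25 µM α-KG, 0.25 mM NAD⁺; 30 min RT; ΔRFU.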
* hit, by the source's call; i = inactive. This excerpt belongs to a sample that is enriched for hits. Potency means the concentration at half of the fitted maximal effect.

SMILES	KDM5B inh
Cc1ccccc1-n1cc(-c2ccnc(NC3CCN(C)CC3)n2)cn1	28µM*
O=CN1CCN(C(=O)Cn2ccc3ccc(OCc4ccccc4)cc32)CC1	i
O=c1cc(N2CCOCC2)oc2c(-c3cncnc3)nccc12	25µM*
COc1cccc(NC(=O)C2CCN(c3ccc4nnc(C(C)C)n4n3)CC2)c1	i
O=C(Cn1c(=O)nc(-c2ccccc2)c2ccccc21)NCc1ccc(Cl)cc1	i
O=C(C[C@H]1NC(=O)c2ccccc2NC1=O)Nc1ccc(F)c(F)c1F	i
Cc1nc(N2CCC(C)CC2)ncc1-c1cc(=O)[nH]c(N2CCc3ccccc3C2)n1	i
COc1ccc(-c2cnc3[nH]cc(CC(=O)Nc4cccnc4)c3c2)cc1	40µM*
CCOc1cc(C(=O)Nc2ncc(C)s2)ccc1OC	i
COc1ccc(NC(=O)c2nc3nc(C)cc(C)n3n2)cc1OC	i
CCC1(C)Cc2c(sc3nnn(CC(=O)Nc4ccccc4)c(=O)c23)CO1 (stereo not given)	i
O=C1COCC2(CN1Cc1c(F)cccc1Cl)CN(c1ccccc1)C2	i
COc1c(C(=O)Nc2nccs2)ccc2ccccc12	i
COCC(=O)NC[C@H]1O[C@H](Cc2cc(CN3CCNCC3)on2)CC[C@@H]1O	i
C[S+](=O)([O-])c1ccc(-c2nc(C(=O)NCCc3ccc(Cl)cc3)n3ccccc23)cc1	89µM*
COc1ccc(Nc2ncnc3scc(-c4ccc(F)cc4)c23)cc1Cl	i
CCNC(=O)c1cccnc1OC1CCN(Cc2ccccn2)C1 (stereo not given)	20µM*
CC1(C(=O)N2CCCC2)CCCc2cnc(Nc3ccccc3)nc21 (stereo not given)	i
Cc1cc(C(=O)N2CC[C@H](NS(=O)(=O)c3cn(C)cn3)C[C@H]2C(=O)N[C@@H](Cc2cccs2)C(N)=O)n(C)n1	i
NC(=O)NCCC(=O)N1CCc2[nH]nc(-c3cccc4ccccc34)c2C1	i
CN(C)CC(C)(C)CNC(=S)NCCc1ccccc1	i
Cc1cccc(N(C)C(=O)CCS(=O)(=O)c2ccc3c(c2)oc(=O)n3C)c1	i
O=C(NCc1cccs1)c1ccccn1	i
N#Cc1ccc(CN2C[C@@H]3C[C@H]2C(=O)N(Cc2ccccc2)c2ccccc2O3)cc1	28µM*
Cc1ccc(-n2nnnc2N2CCN(C(=O)Nc3ccc(C)c(F)c3)CC2)cc1C	i
SMILES	KDM5B inh
O=C1Nc2ccccc2OCC12CCN(CC1CC1)CC2	i
COc1ncccc1-c1nccc2c(=O)cc(N3CCOCC3)oc12	40µM*
CCCOCCCNC(=O)c1c(C)noc1-c1cccc(F)c1	i
Cc1noc([C@@H]2CN(C(=O)Cc3c(F)cccc3Cl)C[C@H]2C(N)=O)n1	i
O=C(NCc1ccc2c(c1)OCO2)c1ccccc1Cl	i
CCCOCCNC(=O)c1c(C)noc1-c1ccc(C(C)(C)C)cc1	i
O=C(NCc1cccc(C(F)(F)F)c1)c1n[nH]c2c1CCCC2	i
COc1cccc(N2C(=O)NC(=NC3CCCC3)C23CCCN(Cc2ccc(N(C)C)cc2)C3)c1 (stereo not given)	i
COc1ccc(C(=O)N[C@@H]2CCC[C@@H]2C(=O)N2CCCC2)cc1	i
O=C(NCCc1coc(-c2ccc(F)cc2)n1)Nc1ccc(F)cc1	i
COc1ccc(Nc2nc(-c3cc4cc(OC)ccc4oc3=O)cs2)cc1	i
O=C(Cn1nc2c(cc1=O)CCCCC2)NCCn1ccc2c(Cl)cccc21	i
Cc1cccc(CN(C(=O)c2ccco2)c2ccc(CC(=O)N(C)Cc3ccccc3)cc2)c1	28µM*
Cc1ccc(N2C(=O)CSC23C(=O)N(CC(=O)NC2CCCCC2)c2ccccc23)cc1 (stereo not given)	i
COCCNC(=O)c1ccc2c(c1)N(C)C(CC(=O)N1CCCOCC1)CO2 (stereo not given)	32µM*
O=C(NCc1ccc(Cl)cc1)c1cc(-c2ccc(F)cc2)on1	i
CCCCn1c(=O)[nH]c(=O)c2c1nc(-c1ccc(OCCC)c(OCC)c1)n2CCOC	i
Cc1ccc(S(=O)(=O)N(C)Cc2ccccc2)cc1C(=O)N1CCCCC1	i
Cn1c([C@H]2CCN(S(=O)(=O)Cc3ccccc3)C2)nc2ccccc21	i
O=C(Nc1cccc(S(=O)(=O)Nc2ccccc2F)c1)c1cncn1-c1ccccc1	i
